Here are results for 97 compounds from PubChem BioAssay AID1259312 (Keith Lab, Institute of Cancer Science, University of …, 2017).

Molecules are shown by their SMILES. Among all 4,500 compounds or so, about 200 (4.4%) were called active.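 How the source made its calls: active means cell survival measured by absorbance rises more than 2.5-fold over infected cells without compound; inactive means the rest.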 Only a selection was taken, and actives are over-represented in it overall.

The assay in a line: survival after telomere uncapping, modulators, primary screen, cell-based (AID 1259312).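 Further: virus expresses mutant telomerase RNA that uncaps telomeres and kills cells; compound added 2 days after infection so exposure lasts 3 days.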 The conditions noted are these: HCT116 + Ad-hTR-mut, MTT, 5 d; at 10 µM, stronger effect = higher value.
For `O=c1[nH]cnc2nn(-c3ccccc3)nc12`, the fold change result is “inactive”. For `COc1ccc(OC)c(N=Cc2cc(Br)ccc2O)c1` the value was “active”.

For the compound `CCOC(=O)C1=C(C)NC2=C(C(=O)CC(C)(C)C2)C1c1ccc(C)s1` (configuration not stated), the fold change was -1.32 (inactive). For `Nc1nc(SCCCOc2ccccc2)n[nH]1`, the fold change is 1.24 (inactive). With `Cc1ccc2c(c1)-c1c(ssc1=S)C(C)(C)N2` the figure was 2.39 (inactive); with `CCOC(=O)c1c(C)nn2cc(-n3cc([N+](=O)[O-])cn3)cnc12`, 5.25 (active); with `Cc1cc(-c2ccco2)c(C#N)c(SCC(=O)C(F)(F)F)n1`, 1.03 (inactive). With `CCOc1ccc2c(c1)-c1c(ssc1=Nc1ccc(Cl)cc1C)C(C)(C)N2` the figure was -1.6 (inactive). On to `Cn1c(-c2ccccc2)c(NC(=O)c2ccccc2Cl)c(=O)n1C`, for which the fold change was -1.22 (inactive). With `O=C1CCCN1c1ccc(S(=O)(=O)Cl)cc1` the figure was 1.34 (inactive); with `CCc1sc(C(C2C(=O)CC(C)(C)CC2=O)C2C(=O)CC(C)(C)CC2=O)cc1Br`, -6.02 (inactive); with `NC(=O)CSc1cccc2cccnc12`, -2.76 (inactive). As to `CCN(C(=O)c1cccs1)C1CCCCC1`, the fold change was -1.05 (inactive).

Regarding `OCC1(O)OC[C@H](O)[C@@H](O)[C@@H]1O` (some centres not stated), the fold change is 2.95 (active).

For the compound `c1ccc(N=C(Nc2ccccc2)N2CCOCC2)cc1`, the fold change was 1.32 (inactive). With `ON=C1C2CC3CC(C2)CC1C3` the figure was -1.41 (inactive); with `Brc1csc(-c2cc(Br)cs2)c1`, -1.44 (inactive); with `O=C(O)C1=C/C(=C(/c2ccccc2)c2cc(C(=O)O)c(O)c3ccccc23)c2ccccc2C1=O`, 1.42 (inactive).

On to `O=[N+]([O-])c1ccc(N2CCN(S(=O)(=O)c3ccc(Cl)cc3)CC2)cc1`, for which the fold change was -1.84 (inactive). With `O=S(=O)(Nc1ccc(Cl)cn1)c1ccc(Br)cc1` the figure was -1.1 (inactive); with `N=C(N)SCc1csc(N)n1`, 1.98 (inactive); with `O=S(=O)(NC1CCCCCC1)c1ccc(Cl)cc1`, 1.1 (inactive). With `COc1ccc(-c2nc(-c3cccnc3)no2)cc1` the figure was -1.74 (inactive); with `Clc1cccc(N=Cc2cc3ccccc3nc2Cl)c1Cl`, 3.42 (active).

On to `CC(=O)N1c2ccccc2C2(C)C(C1(C)C)C2(Cl)Cl` (configuration not stated), for which the fold change is 4.16 (active). With `c1ccc(N/N=C2/C/C(=N\Nc3ccccc3)c3ccccc32)cc1` the figure was -1.1 (inactive); with `COc1cc(C2C(C#N)=C(N)Nc3oc(C)nc32)cc(OC)c1OC` (configuration not stated), 2.2 (inactive). For `CCCCC(CC)C(=O)N(CC#N)CC#N` (configuration not stated) the value was -1.13 (inactive).

`c1ccc(-c2ccc3ccccc3n2)nc1`: the fold change was -1.13 (inactive). `NNC(=S)Nc1ccccc1`: the fold change is 2.03 (inactive). With `COC(=O)/C(C#N)=C\c1cccn1C`, the fold change was 4.23 (active). As for `CC(C)NC(=O)C(=O)NC1CC(C)(C)NC(C)(C)C1`, the fold change was -2.38 (inactive). For `COc1cc(NS(=O)(=O)c2ccc(N)cc2)nc(OC)n1` the value was 3.06 (active); for `COc1cc(OC)cc(-c2nc(N)n[nH]2)c1`, 1.56 (inactive); for `COc1ccc(C=Nc2nonc2N)cc1`, -2.59 (inactive). With `Cc1cccn2c(=O)c(C=O)c(Nc3cccc(Cl)c3)nc12`, the fold change was -1.44 (inactive). For `O=C(CCl)N1CCc2ccccc21` the value was 3.82 (active); for `Cc1c(C(=O)OC(C)C)sc(NC(=O)C(F)(F)C(F)(F)C(F)(F)C(F)(F)F)c1C(=O)OC(C)C`, -1.73 (inactive); for `CS(=O)(=O)Nc1ccc(Br)cn1`, -1.27 (inactive). On to `c1ccc2c(c1)c1ccccc1c1nc3c4ccccc4c4ccccc4c3nc21`, for which the fold change is 4.67 (active). As for `O=C(NC1CCCCCCC1)c1ccc(COc2c(F)c(F)cc(F)c2F)o1`, the fold change was -1.24 (inactive). With `O=C(C[n+]1ccccc1)c1cccs1` the figure was 4.15 (active); with `O=C(ON1C(=O)CCC1=O)ON1C(=O)CCC1=O`, -1.28 (inactive); with `O=c1[nH]nc(C[N+](=O)[O-])c2ccccc12`, 1.05 (inactive). For `O=C1N=C(N2CCOCC2)S/C1=C\C1=Cc2ccccc2OC1` the value was -1.34 (inactive); for `Cc1sc2c(c1C)C(=O)NC(/C=C/c1ccc3c(c1)OCO3)N2` (configuration not stated), -1.11 (inactive).

`CC1(C)C=Cc2c(c3ccccc3[nH]c2=O)O1`: the fold change was -1.4 (inactive).

With `C/C(=N/Nc1ccc([N+](=O)[O-])cc1)c1ccc(/C(CCl)=N/Nc2ccc([N+](=O)[O-])cc2)s1`, the fold change was -1.04 (inactive). With `S=c1n(CN2CCOCC2)nnn1C1CCCCC1` the figure was 1.01 (inactive); with `N#CCN(CC#N)C(=O)c1ccco1`, -1.86 (inactive); with `Clc1ccc(-c2nnc(SCc3ccccc3)o2)c(Cl)c1`, 2.08 (inactive). For `CCOC(=O)c1c(NC(=O)C23CC4CC(CC(C4)C2)C3)sc2c1CCCCC2` the value was -1.2 (inactive). With `CC(C)N1CC=C2C(C#N)=C(N)C(C#N)(C#N)C(c3ccc(F)cc3)[C@H]2C1` (some centres not stated) the figure was 3.68 (active); with `NC(CCCC(N)C(=O)O)C(=O)O` (configuration not stated), -1.27 (inactive); with `COc1ccc(-c2nnc(N)o2)cc1`, 1.14 (inactive). Regarding `N#CC1=C(N)OC2=C(C(=O)CCC2)C1c1ccc2c(c1)OCO2` (configuration not stated), the fold change is 1.15 (inactive). For `CCOC(=O)c1c(NC(=O)C(F)(F)F)sc2c1CCN(C(=O)OCC)C2` the value was 1.21 (inactive); for `COC(=O)C1=C(N)C(C(=O)OC)=c2s/c(=C/c3cccnc3)c(=O)n2C1c1cccnc1` (configuration not stated), 1.8 (inactive). Consider `Oc1c(Br)cc(Br)cc1C=Nc1ccc(F)cc1`, for which the fold change result is “inactive”.

`CCCc1nnc(NC(=O)c2ccoc2C)s1`: the fold change is -1.3 (inactive). For `O=[N+]([O-])c1ccc(N2CCN(S(=O)(=O)c3ccc(Br)cc3)CC2)cc1` the value was 1.35 (inactive); for `CSC(=Nc1ccc(C)c(C)c1)NC#N`, 3.26 (active). For `O=C(O)C1CCS(=O)(=O)C1` (configuration not stated) the value was 2.36 (inactive); for `O=C(c1ccc(COc2ccc(I)cc2)o1)N1CCCC1`, -1.09 (inactive). Consider `Nc1ccc(S(=O)(=O)Nc2ccccc2)cc1`, for which the fold change was -1.09 (inactive). With `c1ccc(CC2=NCCN2)cc1`, the fold change is -1.2 (inactive).

For the compound `Cc1cc(C)nc(Sc2ccc3nsnc3c2[N+](=O)[O-])n1`, the fold change is 2.01 (inactive). On to `O=S(=O)(c1ccc(Cl)cc1)N1CCCc2ccccc21`, for which the fold change was 1.97 (inactive). For `OC[C@@H]1O[C@H](O[C@H]2O[C@H](CO[C@H]3O[C@H](CO)[C@H](O)[C@H](O)[C@H]3O)[C@@H](O)[C@H](O)[C@H]2O)[C@H](O)[C@H]1O` the value was 2.81 (active); for `C[C@H](CCC(=O)O)[C@H]1CC[C@H]2[C@@H]3[C@H](O)C[C@@H]4C[C@H](O)CC[C@]4(C)[C@H]3C[C@H](O)[C@]12C`, -1.01 (inactive). With `OC[C@@H]1OC(O)[C@@H](O)[C@H](O)[C@H]1O[C@H]1O[C@H](CO)[C@@H](O)[C@H](O)[C@H]1O` (some centres not stated) the figure was 3.84 (active); with `NC[C@@H]1O[C@H](O[C@H]2[C@@H](O)[C@H](O[C@@H]3[C@@H](O)[C@H](N)C[C@H](N)[C@H]3O[C@H]3O[C@H](CN)[C@@H](O)[C@H](O)[C@H]3N)O[C@@H]2CO)[C@H](N)[C@@H](O)[C@@H]1O`, -1.27 (inactive). In the case of `NNc1cc(Cl)ccc1[N+](=O)[O-]`, the fold change is 3.68 (active). For `Cc1ccc(C(c2c(C)[nH]n(-c3ccccc3)c2=O)c2c(C)[nH]n(-c3ccccc3)c2=O)o1` the value was 1.83 (inactive). For the compound `O=c1[nH]c2ccc(F)cc2c(=O)c2ccccc12`, the fold change is 1.22 (inactive). For `O=[N+]([O-])c1ccc(N2CCCC2)cc1Sc1cccc2cccnc12` the value was 1.11 (inactive); for `Oc1ccc2ccccc2c1CNCCNCc1c(O)ccc2ccccc12`, 3.72 (active). For `O=c1[nH]c(SCc2nc3ccc([N+](=O)[O-])cc3[nH]2)nc2ccccc12` the value was “inactive”; for `O=C1CCCC2=C1C(c1ccco1)C1=C(N2)c2ccccc2C1=O` (configuration not stated), -5.38 (inactive).

As to `CC1=C/C(=C(\c2cc(C)c(O)cc2C)c2ccccc2S(=O)(=O)O)C(C)=CC1=O`, the fold change entry is “inactive”. Turning to `Nc1nc(C=C(Cl)Cl)cs1`, the fold change is 1.63 (inactive).

Turning to `Cc1nc(N=C(N)N)nc2ccccc12`, the fold change is 3.38 (active). `O=c1[nH]c2ccccc2[nH]c1=O`: the fold change is 5 (active). Turning to `Cc1nc2ccccc2nc1C`, the fold change is -2.23 (inactive). With `c1ccc(-c2nc3ccccc3nc2-c2ccccc2)cc1` the figure was -1.02 (inactive). As to `O=[N+]([O-])c1cc(Br)cc(C=Nc2ccc(N=Cc3cc(Br)cc([N+](=O)[O-])c3O)cc2)c1O`, the fold change entry is “inactive”. With `C(=Nc1ccc2[nH]ncc2c1)c1ccc2c(c1)OCO2` the figure was -2.04 (inactive); with `CCOC(=O)C1=C(C)NC2=C(C(=O)CCC2)C1c1ccc(CC)s1` (configuration not stated), -1.61 (inactive); with `Brc1cccc(-c2nnc(SCc3ccon3)o2)c1`, -2.29 (inactive).

For `O=C(Nc1sc2c(c1C(=O)Nc1ccc(Br)cc1)CCC2)c1cccs1`, the fold change is 1.12 (inactive).

Regarding `CCCNS(=O)(=O)c1cc(Cl)ccc1Cl`, the fold change was -2.13 (inactive). Regarding `CC1(C)[C@H]2CCC1(CS(=O)(=O)N(C1CCCCC1)C1CCCCC1)C(O)C2` (some centres not stated), the fold change was -1.17 (inactive). For `CC(=O)OC1CCC2(C)C(=CCC3C2CCC2(C)C(C(C)O)CCC32)C1` (configuration not stated) the value was 3.23 (active); for `CCCCCC(=O)O[C@]1(C(C)=O)CC[C@H]2[C@@H]3CCC4=CC(=O)CC[C@]4(C)[C@H]3CC[C@@]21C`, -1.16 (inactive). Consider `CN1CCC2(CC1)C(C#N)=C(O)NC1=C2C(=O)CC(C)(C)C1`, for which the fold change is -1.33 (inactive). For `CC(=O)OC1CCC2(C)C(=CCC3C2CC[C@]2(C)C(C(C)=O)CCC32)C1` (some centres not stated) the value was 1.32 (inactive); for `CCCOc1ccccc1N=c1ssc2c1-c1cc(C)c(C)cc1NC2(C)C`, -3.58 (inactive).
